Data as given in PubChem BioAssay.
Values joined by “and” are separate entries in the source; they are usually repeats but may differ in a detail not shown here. Equal values may be shown once. The list shows a part of the results. Active and inactive are the calls of the source.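 How the source made its calls, unless noted: active means mean inhibition over 43.08%, the solvent-only control mean plus 3 SD; inactive means the rest.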

Assays:
[1] = molecular target: Nuclear receptor coactivator 3 (Homo sapiens) (UniProt Q9Y6Q9); test: NCOA3 GAL4-fusion reporter inhibition – cell-based, luminescence, quadruplicate, confirmation (AID 588792); conditions: HEK293 GAL4-SRC3 luciferase reporter, at 3.6 µM, stronger effect = higher value;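 further: 0% = DMSO treated cells and 100% = gossypol at 36 µM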
Chain of Nuclear receptor coactivator 3 (Homo sapiens) (Q9Y6Q9 whole entry, looked up, the tested form may be a part): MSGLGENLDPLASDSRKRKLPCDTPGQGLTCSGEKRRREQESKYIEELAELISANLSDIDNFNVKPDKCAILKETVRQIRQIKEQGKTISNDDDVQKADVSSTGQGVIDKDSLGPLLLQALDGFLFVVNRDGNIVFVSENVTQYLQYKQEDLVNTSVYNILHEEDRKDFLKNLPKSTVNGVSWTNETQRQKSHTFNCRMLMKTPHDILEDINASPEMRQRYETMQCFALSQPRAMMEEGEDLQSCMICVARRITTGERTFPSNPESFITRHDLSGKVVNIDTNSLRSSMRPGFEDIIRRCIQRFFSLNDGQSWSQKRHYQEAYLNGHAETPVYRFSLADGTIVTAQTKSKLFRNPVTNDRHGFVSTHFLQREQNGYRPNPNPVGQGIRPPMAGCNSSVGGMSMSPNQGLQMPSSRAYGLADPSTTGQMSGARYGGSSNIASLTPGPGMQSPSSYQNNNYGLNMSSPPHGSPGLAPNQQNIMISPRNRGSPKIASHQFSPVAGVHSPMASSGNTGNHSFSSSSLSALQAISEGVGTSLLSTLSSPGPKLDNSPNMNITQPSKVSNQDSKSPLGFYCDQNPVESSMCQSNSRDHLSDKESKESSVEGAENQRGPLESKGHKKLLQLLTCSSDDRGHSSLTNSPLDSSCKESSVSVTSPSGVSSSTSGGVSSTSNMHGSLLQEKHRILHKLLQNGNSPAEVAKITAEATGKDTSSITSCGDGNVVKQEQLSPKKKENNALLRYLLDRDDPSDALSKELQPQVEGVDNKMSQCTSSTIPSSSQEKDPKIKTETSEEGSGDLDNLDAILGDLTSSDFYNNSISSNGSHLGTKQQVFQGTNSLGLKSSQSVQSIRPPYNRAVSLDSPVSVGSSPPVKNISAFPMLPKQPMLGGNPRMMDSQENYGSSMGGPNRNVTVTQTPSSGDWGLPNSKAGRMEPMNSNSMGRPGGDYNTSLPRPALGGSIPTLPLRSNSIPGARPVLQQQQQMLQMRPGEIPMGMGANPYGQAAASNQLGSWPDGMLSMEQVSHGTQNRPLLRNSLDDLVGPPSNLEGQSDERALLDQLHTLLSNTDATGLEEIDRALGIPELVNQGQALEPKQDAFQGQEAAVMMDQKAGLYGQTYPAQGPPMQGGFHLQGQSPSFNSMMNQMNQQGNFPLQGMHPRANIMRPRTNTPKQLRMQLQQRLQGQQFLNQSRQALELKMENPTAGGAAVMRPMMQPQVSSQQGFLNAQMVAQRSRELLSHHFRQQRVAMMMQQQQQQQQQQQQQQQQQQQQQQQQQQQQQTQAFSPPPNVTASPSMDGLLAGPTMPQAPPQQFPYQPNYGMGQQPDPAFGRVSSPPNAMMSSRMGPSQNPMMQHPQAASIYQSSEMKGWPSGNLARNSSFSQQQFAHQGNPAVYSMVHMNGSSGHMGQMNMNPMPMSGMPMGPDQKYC

[2] = system: transactivating tegument protein VP16 (Human herpesvirus 1), Gal4-VP16 luciferase reporter; test: repression of VP16-driven luciferase reporter – cell-based, luminescence, high throughput, counter-screen for SRC3 inhibitor project (AID 588794; in the data active means inhibition above about 30%); conditions: mammalian cells, at 3.6 µM, stronger effect = higher value
[3] = molecular target: Nuclear receptor coactivator 1 (Homo sapiens) (UniProt Q15788); test: NCOA1 GAL4-fusion reporter inhibition – cell-based, luminescence, quadruplicate, confirmation (AID 588820;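 active means mean inhibition above 46.68%, the untreated control wells mean plus 3 SD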;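 further: 0% = DMSO wells and 100% = gossypol 36 µM treated wells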); conditions: HEK293 GAL4-SRC1 luciferase reporter, at 3.6 µM, stronger effect = higher value
[4] = repression of VP16-driven luciferase reporter – cell-based, luminescence, high throughput, counter-screen for SRC1 inhibitor project (AID 588824; in the data active means inhibition above about 25%); conditions: cell-based VP16 transactivation luciferase luminescence; at 3.6 µM; stronger effect = higher value
[5] = molecular target: Nuclear receptor subfamily 5 group A member 2 (Homo sapiens) (UniProt O00482); test: NR5A2 activity suppression in reporter cells – cell-based, luminescence, confirmation (AID 651613; in the data active means inhibition above about 42%;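 further: HEK293T cells co-transfected with LRH-1 and StAR promoter luciferase reporter; 0% = vehicle wells and 100% = parental cells lacking receptor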); conditions: cell-based LRH-1 luciferase reporter, inverse agonism; at 3.6 µM; stronger effect = higher value
Chain of Nuclear receptor subfamily 5 group A member 2 (Homo sapiens) (O00482 whole entry, looked up): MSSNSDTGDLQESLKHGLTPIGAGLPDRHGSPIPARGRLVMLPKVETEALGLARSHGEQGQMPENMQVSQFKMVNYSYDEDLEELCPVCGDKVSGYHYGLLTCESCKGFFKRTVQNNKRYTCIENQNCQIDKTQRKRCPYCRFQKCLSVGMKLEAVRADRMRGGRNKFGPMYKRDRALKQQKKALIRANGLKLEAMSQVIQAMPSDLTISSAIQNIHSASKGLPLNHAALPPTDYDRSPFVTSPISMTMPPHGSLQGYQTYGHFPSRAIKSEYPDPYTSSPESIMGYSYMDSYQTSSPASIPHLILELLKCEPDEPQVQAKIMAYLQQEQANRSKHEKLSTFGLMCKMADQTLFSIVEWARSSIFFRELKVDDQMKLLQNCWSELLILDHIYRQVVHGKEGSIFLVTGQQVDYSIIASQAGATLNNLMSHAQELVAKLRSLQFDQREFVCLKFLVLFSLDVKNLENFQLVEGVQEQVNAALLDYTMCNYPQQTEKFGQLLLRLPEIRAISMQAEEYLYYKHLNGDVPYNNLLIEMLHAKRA

[6] = molecular target: Steroidogenic factor 1 (Homo sapiens) (UniProt Q13285); test: inverse agonism at SF1 nuclear receptor – cell-based, luminescence, high throughput, counter-screen for LRH-1 inverse agonist project (AID 651614; in the data active means inhibition above about 44%;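 further: cells cotransfected with StAR promoter reporter and SF1 expression vector; 0% = vehicle on cells with receptor and 100% = vehicle on cells lacking receptor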); conditions: cell-based SF1 luciferase reporter, at 3.6 µM, stronger effect = higher value
Chain of Steroidogenic factor 1 (Homo sapiens) (Q13285 whole entry, looked up): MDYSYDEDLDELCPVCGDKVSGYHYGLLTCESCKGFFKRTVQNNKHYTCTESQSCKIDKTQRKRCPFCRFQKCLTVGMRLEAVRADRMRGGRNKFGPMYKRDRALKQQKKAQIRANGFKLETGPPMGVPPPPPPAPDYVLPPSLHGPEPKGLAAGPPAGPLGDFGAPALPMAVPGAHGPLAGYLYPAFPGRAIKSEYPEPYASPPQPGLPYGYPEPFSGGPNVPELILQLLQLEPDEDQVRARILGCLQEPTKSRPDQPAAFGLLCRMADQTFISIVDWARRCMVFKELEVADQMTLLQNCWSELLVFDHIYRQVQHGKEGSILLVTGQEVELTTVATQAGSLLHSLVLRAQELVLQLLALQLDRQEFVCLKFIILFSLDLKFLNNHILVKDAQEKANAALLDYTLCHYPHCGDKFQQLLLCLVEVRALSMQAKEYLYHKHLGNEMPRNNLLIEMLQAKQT

[7] = system: transactivating tegument protein VP16 (Human herpesvirus 1); test: compounds suppressing VP16-driven luciferase signal – cell-based, luminescence, single concentration, counter-screen for SRC2 inhibitor project (AID 652007; in the data active means inhibition above about 36%); conditions: cell-based VP16 transactivation luciferase reporter, at 8.9 µM, stronger effect = higher value
[8] = molecular target: Nuclear receptor coactivator 2 (Homo sapiens) (UniProt Q15596); test: inhibition of GAL4-SRC2 driven luciferase expression – cell-based, luminescence, HEK293, triplicate, confirmation (AID 652008;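 active means mean inhibition above 46.5%, the solvent-only control mean plus 3 SD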;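 further: 0% = DMSO-treated cells and 100% = Gossypol at 36 µM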); conditions: HEK293 GAL4-SRC2 luciferase reporter, at 8.9 µM, stronger effect = higher value
Chain of Nuclear receptor coactivator 2 (Homo sapiens) (Q15596 whole entry, looked up, the tested form may be a part): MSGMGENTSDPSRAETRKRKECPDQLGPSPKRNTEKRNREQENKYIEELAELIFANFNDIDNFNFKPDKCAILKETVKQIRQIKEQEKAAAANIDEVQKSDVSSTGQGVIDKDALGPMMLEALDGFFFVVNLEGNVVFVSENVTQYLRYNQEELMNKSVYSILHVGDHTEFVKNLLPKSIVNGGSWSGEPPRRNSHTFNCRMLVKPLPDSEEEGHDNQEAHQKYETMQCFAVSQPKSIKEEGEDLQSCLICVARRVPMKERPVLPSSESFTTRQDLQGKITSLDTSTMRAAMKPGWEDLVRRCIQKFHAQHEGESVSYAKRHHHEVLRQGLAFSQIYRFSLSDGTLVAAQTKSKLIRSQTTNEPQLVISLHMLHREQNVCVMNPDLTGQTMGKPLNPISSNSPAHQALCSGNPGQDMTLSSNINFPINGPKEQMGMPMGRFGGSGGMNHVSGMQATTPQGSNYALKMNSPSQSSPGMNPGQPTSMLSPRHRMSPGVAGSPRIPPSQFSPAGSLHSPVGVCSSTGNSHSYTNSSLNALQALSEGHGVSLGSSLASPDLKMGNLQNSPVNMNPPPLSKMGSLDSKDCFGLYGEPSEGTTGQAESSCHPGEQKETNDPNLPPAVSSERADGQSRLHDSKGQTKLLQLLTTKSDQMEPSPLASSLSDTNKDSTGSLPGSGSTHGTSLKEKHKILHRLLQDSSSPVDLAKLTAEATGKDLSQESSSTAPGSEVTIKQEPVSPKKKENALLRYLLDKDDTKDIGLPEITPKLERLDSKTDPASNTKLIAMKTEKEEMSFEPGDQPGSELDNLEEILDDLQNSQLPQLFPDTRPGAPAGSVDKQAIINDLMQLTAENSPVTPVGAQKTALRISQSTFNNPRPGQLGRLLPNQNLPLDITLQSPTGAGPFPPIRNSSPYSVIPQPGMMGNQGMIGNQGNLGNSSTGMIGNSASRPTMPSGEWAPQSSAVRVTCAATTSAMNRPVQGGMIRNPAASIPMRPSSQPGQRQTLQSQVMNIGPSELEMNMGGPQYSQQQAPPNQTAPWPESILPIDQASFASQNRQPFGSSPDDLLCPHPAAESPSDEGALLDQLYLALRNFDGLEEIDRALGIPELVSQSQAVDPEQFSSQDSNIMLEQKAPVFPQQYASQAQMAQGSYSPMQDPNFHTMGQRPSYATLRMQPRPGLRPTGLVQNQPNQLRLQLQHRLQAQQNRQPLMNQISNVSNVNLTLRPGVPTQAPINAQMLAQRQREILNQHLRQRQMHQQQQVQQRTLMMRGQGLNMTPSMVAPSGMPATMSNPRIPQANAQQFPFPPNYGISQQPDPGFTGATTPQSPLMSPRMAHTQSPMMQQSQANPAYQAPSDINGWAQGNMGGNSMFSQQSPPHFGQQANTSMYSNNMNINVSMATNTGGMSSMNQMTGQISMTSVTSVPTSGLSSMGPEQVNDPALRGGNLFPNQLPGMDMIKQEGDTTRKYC

[9] = StAR promoter reporter inhibitors, counter-screen for LRH-1 inverse agonist project, cell-based, luminescence, high throughput (AID 651611; in the data active means inhibition above about 28%); conditions: StAR promoter luciferase reporter counterscreen, at 3.6 µM, stronger effect = higher value
[10] = compounds suppressing VP16-driven luciferase signal – cell-based, luminescence, high throughput, counter-screen for LRH-1 inverse agonist project (AID 651615; in the data active means inhibition above about 33%); conditions: Gal4-VP16 luciferase reporter cells, at 3.6 µM, stronger effect = higher value
[11] = VP16-driven transactivation reporter suppression – cell-based, luminescence, HEK293, counter-screen for COUP-TFII antagonist project (AID 687007; in the data active means inhibition above about 13%); conditions: HEK293 Gal4-VP16 luciferase reporter, at 8.5 µM, stronger effect = higher value
[12] = molecular target: COUP transcription factor 2 (Homo sapiens) (UniProt P24468); test: retest of COUP-TFII reporter suppressors – cell-based, luciferase reporter, HEK293, triplicate, confirmation (AID 687008;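 active means mean inhibition over three repeats above a set limit taken from the earlier primary screen, cut at about 38% in these data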;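 further: 100% = cells given the luciferase reporter alone without the COUP-TF2 vector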); conditions: HEK293 NGFI-A luciferase reporter, luminescence; at 8.5 µM; stronger effect = higher value
Chain of COUP transcription factor 2 (Homo sapiens) (P24468 whole entry, looked up): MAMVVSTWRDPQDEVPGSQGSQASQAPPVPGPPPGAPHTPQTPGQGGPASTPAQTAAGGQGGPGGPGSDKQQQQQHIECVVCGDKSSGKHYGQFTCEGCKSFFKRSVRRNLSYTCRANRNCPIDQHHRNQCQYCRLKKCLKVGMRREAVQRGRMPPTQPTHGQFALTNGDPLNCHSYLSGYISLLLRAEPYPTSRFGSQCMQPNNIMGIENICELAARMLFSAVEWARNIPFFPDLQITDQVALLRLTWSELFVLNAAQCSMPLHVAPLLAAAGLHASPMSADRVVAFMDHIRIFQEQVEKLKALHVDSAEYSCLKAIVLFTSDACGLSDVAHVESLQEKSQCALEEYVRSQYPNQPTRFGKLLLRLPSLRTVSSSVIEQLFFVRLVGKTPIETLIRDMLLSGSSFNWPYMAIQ

Measured: inhibition

COc1ccc(CC2C(=O)NC(C)C(=O)N(C)C3C(=O)N(C)C(Cc4ccc(O)c(c4)Oc4ccc(cc4)C3O)C(=O)NC(C)C(=O)NC(C)C(=O)N2C)cc1 (configuration not stated)
active: [1] 98.6% | [2] 96.7% | [3] 94.8% | [4] 95.5% | [5] 111% | [6] 98.8% | [7] 80.4% | [8] 77.1%

CC(N)C(=O)NC1C2C(=C(O)CC(O)C2O)C(=O)OC1(C)C(Cl)Cl (configuration not stated)
active: [1] 98.8% | [2] 96.8% | [3] 88.6% | [4] 96.8% | [9] 96.4% | [5] 110% | [6] 98.5% | [10] 98.3% | [7] 77.2% | [8] 74.3%

C[C@H]1C[C@@H](C)C(=O)[C@@H]([C@H](O)CC2CC(=O)NC(=O)C2)C1
active: [1] 96.7% | [2] 92.3% | [3] 82.3% | [4] 91.3% | [5] 110% | [6] 97.9% | [7] 63.2% | [8] 62.9%

C=C1C(=O)O[C@@H]2C[C@@H](C)[C@@H]3C=CC(=O)[C@@]3(C)[C@@H](OC(=O)CC(=O)O[C@H]3[C@@H]4C(=C)C(=O)O[C@@H]4C[C@@H](C)[C@@H]4C=CC(=O)[C@]43C)[C@H]12
active: [1] 97.5% | [2] 96% | [3] 91.3% | [4] 95.7% | [9] 94.5% | [5] 106% | [6] 97.1% | [10] 94.5% | [7] 96% | [8] 99%

COc1ccc(CC2NCC(O)C2OC(C)=O)cc1 (configuration not stated)
active: [1] 98.6% | [2] 96.7% | [3] 96.2% | [4] 96.6% | [9] 96.6% | [5] 111% | [6] 98.3% | [10] 96.1% | [7] 84.6% | [8] 82.5%

C=C1C(=O)O[C@@H]2C[C@@H](C)[C@@H]3C=CC(=O)[C@@]3(C)[C@@H](O)[C@H]12
inactive: [1] 42.1%
active: [2] 92.5% | [4] 91.7% | [7] 96% | [8] 93.7%

O=C1CN=C(c2ccc[nH]2)c2cc(Cl)ccc2N1
inactive: [7] 30.2% | [8] 44%
active: [1] 76% | [2] 57.9% | [3] 53.3% | [4] 57.5%

C[C@]12CC[C@H](O)C[C@H]1CC[C@@H]1C2CC[C@]2(C)[C@@H](C3=CC(=O)OC3)[C@@H](O)C[C@]12O (some centres not stated)
inactive: [2] 21.1% | [3] -39% | [4] 12.7% | [11] -16.6% | [12] 30.9%
active: [1] 75.3% | [9] 87.1% | [5] 90.4% | [6] 69.9% | [10] 40.9%

CCC1CN2CCc3cc(OC)c(OC)cc3C2CC1CC1NCCc2c1[nH]c1ccc(O)cc21 (configuration not stated)
active: [1] 98% | [2] 96.7% | [3] 95.4% | [4] 95.9% | [9] 95.7% | [5] 110% | [6] 98.3% | [10] 98.7% | [7] 78.1% | [8] 73.4%

C[C@]12CCC3C(CCC4=CC(O)CC[C@@]43/C=N/O)C1(O)CCC2C1=CC(=O)OC1 (some centres not stated)
inactive: [8] 11.4%
active: [1] 95.1% | [2] 79.7% | [3] 49.1% | [4] 77.8% | [9] 94.8% | [5] 108% | [6] 97% | [10] 82.5% | [7] 63.6%

N#Cc1cn(C2OC(CO)C(O)C2O)c2ncnc(N)c12 (configuration not stated)
inactive: [3] -24% | [7] 30.4%
active: [1] 81.4% | [2] 91.3% | [4] 89.7% | [9] 82% | [5] 107% | [6] 94.1% | [10] 91% | [8] 48.3%

CC12CCC(O)CC1CCC1C2CCC2(C)C(C3=CC(=O)OC3)CCC12O (configuration not stated)
inactive: [8] 23.6%
active: [1] 97.6% | [2] 87.9% | [3] 70.6% | [4] 87.4% | [9] 95.7% | [5] 110% | [6] 98.2% | [10] 89% | [7] 58.5%

Nc1ncnc2c1ccn2[C@@H]1O[C@H](CO)[C@@H](O)[C@H]1O
active: [1] 93.6% | [2] 89.5% | [3] 53.4% | [4] 86.8% | [9] 90.9% | [5] 107% | [6] 94.2% | [10] 93.6% | [7] 55.5% | [8] 58.3%

O=C(c1ccccc1)C(CN1CCCC1)c1ccccc1 (configuration not stated)
inactive: [1] 19.4% | [3] 10.9% | [7] 27%
active: [2] 33.5% | [4] 39.2% | [8] 68.3%

CC(=O)OC1CC(OC2C(O)CC(OC3C(O)CC(OC4CCC5(C)C(CCC6C5CCC5(C)C(C7=CC(=O)OC7)C(O)CC65O)C4)OC3C)OC2C)OC(C)C1OC1OC(CO)C(O)C(O)C1O (configuration not stated)
active: [1] 93.4% | [2] 79.7% | [4] 72.8% | [9] 97.7% | [5] 111% | [6] 99.3% | [10] 85.1% | [7] 61.8%
inactive: [3] 39.1% | [8] 13.5%

CC1=CC2OC3CC4OC(=O)C=CC=CC(C(C)O)OCC(O)C(C)CC(=O)OCC2(CC1O)C4(C)C31CO1 (configuration not stated)
active: [1] 98.7% | [2] 98.2% | [3] 97.4% | [4] 97.9% | [9] 96.3% | [5] 108% | [6] 96% | [10] 97.5% | [7] 79.8% | [8] 70.1%

CC(=O)OCC12CC(OC(=O)CC(C)C)C(C)=CC1OC1C(O)C(OC(C)=O)C2(C)C12CO2 (configuration not stated)
active: [1] 95.1% | [2] 91.9% | [3] 88.5% | [4] 88.9% | [9] 97% | [5] 110% | [6] 98.3% | [10] 97.8% | [7] 79.1% | [8] 75.4%

C=C1C(=O)OC2CC(C)C3C=CC(=O)C3(C)C(O)C12 (configuration not stated)
active: [2] 90.7% | [4] 90.6% | [9] 62.5% | [5] 88.6% | [6] 90.1% | [10] 91.2%
inactive: [1] 38%

CC1CC(C)CC(C)C(O)C(C#N)=CC=CCC(C2CCCC2C(=O)O)OC(=O)CC(O)C(C)C1 (configuration not stated)
active: [1] 97.5% | [2] 95.6% | [3] 89.6% | [4] 94.4% | [9] 95.8% | [5] 110% | [6] 97.9% | [10] 98.7% | [7] 78.4% | [8] 78.7%

O=c1[nH]c(O)c(N=Nc2ccc3c(c2)OCCO3)c(=O)[nH]1
active: [1] 53.3% | [8] 63.6%
inactive: [2] 25.7% | [3] 6.27% | [4] -1.38% | [9] 22.6% | [5] 9.98% | [6] 42.1% | [10] 9.89% | [7] 33.9%

CCN1CCN(c2ncnc3ccc(Br)cc23)CC1
inactive: [7] 2.45% | [8] 36.7%
active: [1] 56.6% | [2] 54.3% | [3] 72.2% | [4] 44.9%

O=C1NC2C(=CC(O)C(O)C2O)c2cc3c(cc21)OCO3 (configuration not stated)
active: [1] 97.1% | [2] 96.6% | [3] 88.5% | [4] 96.3% | [9] 94% | [5] 109% | [6] 96.7% | [10] 95.6% | [7] 73.8% | [8] 76.2%

CCCCN=C[C@]12CCC(O)CC1(O)CCC1[C@@H]2CC[C@]2(C)[C@H](C3C=CC(=O)O3)CCC12O (some centres not stated)
inactive: [3] 42% | [8] 20.9%
active: [1] 94% | [2] 75.5% | [4] 75% | [9] 97% | [5] 110% | [6] 98.5% | [10] 85.2% | [7] 69.6%

COc1ccc2c(c1)[nH]c1c(C)nccc12
inactive: [7] 9.1% | [8] 42.9%
active: [1] 79% | [2] 48.6% | [3] 63.4% | [4] 51.4%

C=Cc1cc(OC)c2c(c1)c(=O)oc1c2cc(OC)c2c(O)ccc(C3OC(C)C(O)C(C)(O)C3O)c21 (configuration not stated)
inactive: [3] -23.3% | [8] -166%
active: [1] 46.1% | [2] 88.3% | [4] 88% | [7] 42.7%

CC1OC(OC2CC(O)C3(CO)C4C(O)CC5(C)C(C6=CC(=O)OC6)CCC5(O)C4CCC3(O)C2)C(O)C(O)C1O (configuration not stated)
active: [1] 97.2% | [2] 89.1% | [3] 80.3% | [4] 87.2% | [5] 109% | [6] 96% | [10] 93.5% | [7] 70.9% | [8] 54%

COc1ccc(C[C@H]2NC[C@H](O)[C@H]2OC(C)=O)cc1
active: [1] 98.9% | [2] 97.4% | [3] 96% | [4] 96.7% | [9] 94.4% | [5] 110% | [6] 97.7% | [10] 95.9% | [7] 79.2% | [8] 78.6%

COC(=O)C1=C(c2ccc(-c3ccccc3)c(F)c2)C[C@@H]2CC[C@H]1N2C(=O)N1CCCCC1
active: [2] 39%
inactive: [1] 18.3% | [7] 19.5% | [8] 35.4%

CNC(=O)c1cccn(Cc2ccc(C(F)(F)F)cc2)c1=O
inactive: [1] 30.3% | [2] -34.3% | [10] -78.8%
active: [9] 47.7% | [5] 65.9% | [6] 54.3%

CCCCC(CC)COCCCN=Cc1c(O)[nH]c(=S)[nH]c1=O (configuration not stated)
inactive: [3] 29.9% | [4] 17.5%

CCC(C)(C)n1nnnc1CN1CCC(n2c(C)nc3cc(C(F)(F)F)ccc32)CC1
inactive: [3] 17.3% | [4] -2.08%

C[C@H]1CCC/C=C/[C@@H]2C[C@H](O)C[C@H]2[C@H](O)/C=C/C(=O)O1
active: [1] 70% and 66.5% | [2] 76.2% and 77.2% | [9] 77.6% and 82% | [5] 82.1% and 88.7% | [6] 75% and 80.4% | [10] 78.7% and 78.3%
